PubChem BioAssay (EPA / NIEHS)
Where “and” joins values, the source holds several entries; their conditions need not be identical. Equal entries are not always repeated. Calls of active or inactive are those of the source. How the source made its calls: active means hit-call score of the fitted dose curve at least 0.9, where 1 is the maximum; inactive means score below 0.9.

The molecules below were run on TIMP metallopeptidase inhibitor 1 (TIMP1), TIMP1 (gene 7076) (assay: BSK_hDFCGF_TIMP1: BioMAP Diversity Plus: hDFCGF Assay for TIMP metallopeptidase inhibitor 1 (TIMP1) Biomarker Activity (AID 2283062)). Details: primary human foreskin fibroblasts; actives raise or lower the signal.
Method: BSK_hDFCGF is a cell-based, multiplexed-readout assay that uses foreskin fibroblast, a human skin primary cell, with measurements taken at 24 hours after chemical dosing in a 96-well plate.BSK_hDFCGF_TIMP1 is an assay component measured in the BSK_hDFCGF assay. It measures TIMP-1 antibody related to regulation of gene expression using ELISA technology.Data from the assay component BSK_hDFCGF_TIMP1 was analyzed into 1 assay endpoint. This assay endpoint, BSK_hDFCGF_TIMP1, was analyzed with bidirectional fitting relative to DMSO as the negative control and baseline of activity. Using a type of binding reporter, gain or loss-of-signal activity can be used to understand changes in the signaling as they relate to the gene TIMP1. Furthermore, this assay endpoint can be referred to as a primary readout, because this assay has produced multiple assay endpoints where this one serves a signaling function. To generalize the intended target to other relatable targets, this assay endpoint is annotated to the protease inhibitor intended target family, where the subfamily is metalloproteinase inhibitor.
The levels of cell surface (or secreted, indicated by the prefix "s") biomarker endpoints were measured by ELISA. Overt cytotoxicity to cells in confluent adherent cultures (all systems other than the BT system) was assessed by measuring total protein levels using sulforhodamine B (SRB) staining in parallel cultures at the time of biomarker measurements, indicated as SRB endpoints. For proliferation assays for adherent cell types, individual cell types are cultured at sub-confluence and relative cell numbers quantified by SRB staining at time points optimized for each system (48 h: 3C and CASM3C systems; 72 h: BT and HDF3CGF systems; 96 h: SAg system). SRB was performed by staining cells with 0.1% SRB after fixation with 10% TCA and reading wells at 560 nm.Viability and proliferation of PBMC (T cells) was quantified by Alamar Blue reduction for the SAg and BT systems. For PBMC viability (referred to as PBMC Cytotoxicity within the assay endpoint names), cells were plated (75,000/well in a 96-well plate) and then chemical samples added for 1 h before addition of activators, SEB and TSST-1 (20 ng/mL final concentration each). Cells were incubated for 90 h. Then, Alamar Blue (20 uL/well) (Invitrogen, Cat DAL1100) was added for 6 h, and the plates were read with a fluorescence microplate reader at 546/580 nm (excitation/emission). For PBMC proliferation, cells were plated and activated as above but incubated for only 16 h prior to addition of Alamar Blue. Plates were read after 6 h.

SMILES | outcome | AC50
O=[N+]([O-])O | inactive | 
CC(C)CCCCCCCOP(=O)(Oc1ccccc1)Oc1ccccc1 |  | 12.8 µM (active)
CC(C)CCCCCCCOC(=O)c1ccccc1C(=O)OCCCCCCCC(C)C | inactive | 
CC1(C)[C@H](C(=O)O[C@H](C#N)c2cccc(Oc3ccccc3)c2)[C@@H]1C=C(Br)Br | inactive | 
O=C1C=CC(=O)C=C1 |  | 20 µM (active) and 13.2 µM (active)
O=C(CCl)c1ccccc1 |  | 5.12 µM (active)
COCC(=O)N(c1c(C)cccc1C)N1CCOC1=O | inactive | 
CCCCCCCCCCCC#N |  | 33 µM (active)
CCC(C)c1cc([N+](=O)[O-])cc([N+](=O)[O-])c1OC(=O)C=C(C)C (stereo not drawn) |  | 12 µM (active)
O=[N+]([O-])C=Cc1ccccc1 |  | 13 µM (active)
CCCOC(=O)c1ccccc1C(=O)OCCC | inactive | 
CCc1cc(C)cc(CC)c1-c1c(OC(=O)C(C)(C)C)n2n(c1=O)CCOCC2 | inactive | 
O=c1c2ccccc2c(=O)c2c1cc(Cl)c1[nH]c3c([nH]c12)c(Cl)cc1c(=O)c2ccccc2c(=O)c13 | inactive | 
COc1ccc(CO)cc1 | inactive | 
C=CCN(CC=C)C(=O)C(Cl)Cl | inactive | 
CNC(=O)Oc1cc(C)c(SC)c(C)c1 | inactive | 
O=C1C(Cl)=C(Cl)C(=O)C(Cl)=C1Cl |  | 12.5 µM (active)
Oc1ccc(C2(c3ccc(O)cc3)c3ccccc3-c3ccccc32)cc1 |  | 1.47 µM (active) and 1.56 µM (active)
[Cd+2].[Cl-].[Cl-] |  | 1.12 µM (active) and 1.63 µM (active)

SMILES | outcome | AC50
O=S(=O)(c1ccccc1)c1ccccc1 | inactive | 
O=c1[nH]c(Cl)c(Cl)cc1Cl | inactive | 
O=C(O)CCCc1ccc(N(CCCl)CCCl)cc1 | inactive | 
C=CC(=O)OCC(CC)CCCC (stereo not drawn) |  | 27.5 µM (active)
Clc1ccc(-c2ccccc2)cc1 | inactive | 
N#CCCCCC#N | inactive | 
CC(C)(C)C(=O)CCl | inactive | 
Nc1ccc(-c2ccc(N)c(N)c2)cc1N | inactive | 
CCCC[N+](CCCC)(CCCC)CCCC | inactive | 
Cc1ccc(OP(=O)(Oc2ccc(C)cc2)Oc2ccc(C)cc2)cc1 (tested in a mixture with another compound) | inactive | 
CC(C)COP(=O)(OCC(C)C)OCC(C)C | inactive | 
CC(C)(C)C(O)C(Oc1ccc(-c2ccccc2)cc1)n1cncn1 (stereo not drawn) | inactive | 
Oc1cc(Cl)ccc1Cl | inactive | 
c1ccc(Nc2ccc3ccccc3c2)cc1 |  | 31.5 µM (active)
O=P1(NCCCl)OCCCN1CCCl (stereo not drawn) | inactive | 
CC(C)(c1cc(Cl)c(O)c(Cl)c1)c1cc(Cl)c(O)c(Cl)c1 |  | 11 µM (active)
O=[N+]([O-])c1ccc(Cl)cc1 | inactive | 
COC(C)(C)CCC[C@H](C)C/C=C/C(C)=C/C(=O)OC(C)C |  | 29.8 µM (active)
CC(=O)/C=C/c1ccccc1 | inactive | 
